The assay addresses T1, CRBN, Q96SW2.
T1 chain: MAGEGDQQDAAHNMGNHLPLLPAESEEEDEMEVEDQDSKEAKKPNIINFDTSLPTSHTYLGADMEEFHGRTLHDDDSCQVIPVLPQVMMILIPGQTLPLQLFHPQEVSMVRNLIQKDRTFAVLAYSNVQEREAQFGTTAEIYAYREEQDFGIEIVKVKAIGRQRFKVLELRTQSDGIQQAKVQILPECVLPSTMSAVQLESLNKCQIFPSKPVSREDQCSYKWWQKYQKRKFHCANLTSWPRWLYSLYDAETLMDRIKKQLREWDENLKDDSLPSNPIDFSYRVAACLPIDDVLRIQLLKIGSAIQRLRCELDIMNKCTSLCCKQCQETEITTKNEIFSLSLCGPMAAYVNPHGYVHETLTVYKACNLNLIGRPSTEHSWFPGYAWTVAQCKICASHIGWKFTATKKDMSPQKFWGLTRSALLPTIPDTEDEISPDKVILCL
Description: log2 fold change of degron read counts, EGFP-low vs EGFP+ sorted cells (limma voom), compound-induced degradation; higher = more compound-induced degradation of the degron-EGFP fusion; degrons are variants of IKZF1/3 zinc finger 2; compound dose not given here. To be noted: Jurkat, 18 h.

The mark [1] stands for this setting: compound: compound 19 (5-tert-butyl-thalidomide).
[2] abbreviates: compound: compound 22 (5-morpholino-thalidomide).
[3] abbreviates: compound: compound 33 (diphenyl IMiD analogue).

The full ranking holds about 8,300 sequences; the median of “log2 fold change of degron read counts, EGFP-low vs EGFP+ sorted cells (limma voom), compound-induced degradation” is about -1.1, and the highest 2% start at about 3.2. The sample holds the highest values, similar sequences and a random draw of the others, so the mix is not that of the screen.
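Note: pooled lentiviral library of zinc finger degron-EGFP fusions in mCherry-positive Jurkat cells, FACS-sorted after compound exposure, with degron abundance counted by next-generation sequencing.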

As for LDCPICGFWCTQKGNLLRHIKL [46L_47D_49P_50I_52G_53F_54W_55C_67L_, Q9UKT9], the “log2 fold change of degron read counts” value was -0.559 under setting [1], -0.625 under setting [2], 0.68 under setting [3] and 1.33 (compound: thalidomide).

In the case of FACPVCGAVFTQKGNLLRHIKL [46F_47A_49P_50V_52G_53A_54V_55F_67L_, Q9UKT9], the “log2 fold change of degron read counts” value reads like this: under setting [1], 3.09; under setting [2], 1.74; under setting [3], 1.78; (compound: thalidomide) 0.502.

Regarding FYCPQCGAMFTQKGNLLRHIKL [46F_47Y_49P_50Q_52G_53A_54M_55F_67L_, Q9UKT9], the “log2 fold change of degron read counts” value runs as follows: under setting [1], 0.518; under setting [2], 0.45; under setting [3], 0.601; (compound: thalidomide) -1.06.

Turning to FCCNVCGAWFTQKGNLLRHIKL [46F_47C_49N_50V_52G_53A_54W_55F_67L_, Q9UKT9], the “log2 fold change of degron read counts” value runs as follows: under setting [1], -1.92; under setting [2], -1.43; under setting [3], -1.27; (compound: thalidomide) -1.34.

On to FICEVCGADFTQKGNLLRHIKL [46F_47I_49E_50V_52G_53A_54D_55F_67L_, Q9UKT9], for which the “log2 fold change of degron read counts” value was -2.24 under setting [1], -0.906 under setting [2], -0.571 under setting [3] and 0.184 (compound: thalidomide).

As for FTCDVCGAMFTQKGNLLRHIKL [46F_47T_49D_50V_52G_53A_54M_55F_67L_, Q9UKT9], the “log2 fold change of degron read counts” value is -1.4 under setting [1], -0.892 under setting [2], -0.371 under setting [3] and -0.84 (compound: thalidomide).

On to LSCNQCGFVCTQKGNLLRHIKL [46L_47S_49N_50Q_52G_53F_54V_55C_67L_, Q9UKT9], for which the “log2 fold change of degron read counts” value was -2.24 under setting [1], -2.61 under setting [2], -2 under setting [3] and -2.24 (compound: thalidomide).

On to FGCPVCGACFTQKGNLLRHIKL [46F_47G_49P_50V_52G_53A_54C_55F_67L_, Q9UKT9], for which the “log2 fold change of degron read counts” value reads like this: under setting [1], 3.88; under setting [2], 3.16; under setting [3], 2.81; (compound: thalidomide) 1.1.

FMCPVCGACFTQKGNLLRHIKL [46F_47M_49P_50V_52G_53A_54C_55F_67L_, Q9UKT9]: the “log2 fold change of degron read counts” value is, setting by setting: under setting [1], -0.624; under setting [2], 0.321; under setting [3], 2.31; (compound: thalidomide) 0.962.

As for FACPVCGACFTQKGNLLRHIKL [46F_47A_49P_50V_52G_53A_54C_55F_67L_, Q9UKT9], the “log2 fold change of degron read counts” value runs as follows: under setting [1], 3.39; under setting [2], 1.64; under setting [3], 1.85; (compound: thalidomide) 0.646.

Take FVCPVCGACFTQKGNLLRHIKL [46F_47V_49P_50V_52G_53A_54C_55F_67L_, Q9UKT9]: the “log2 fold change of degron read counts” value was -0.46 under setting [1], 1.87 under setting [2], 2.08 under setting [3] and 2.53 (compound: thalidomide).

Regarding FCCPVCGACFTQKGNLLRHIKL [46F_47C_49P_50V_52G_53A_54C_55F_67L_, Q9UKT9], the “log2 fold change of degron read counts” value by setting is: under setting [1], 2.37; under setting [2], 1.98; under setting [3], 2.99; (compound: thalidomide) 2.06.

For FSCPVCGACFTQKGNLLRHIKL [46F_47S_49P_50V_52G_53A_54C_55F_67L_, Q9UKT9], the “log2 fold change of degron read counts” value under setting [1] was 2.64, the “log2 fold change of degron read counts” value under setting [2] was found to be 1.8, the “log2 fold change of degron read counts” value under setting [3] stood at 2.73 and the “log2 fold change of degron read counts” value (compound: thalidomide) came out at 1.07.

On to FFCPVCGACFTQKGNLLRHIKL [46F_47F_49P_50V_52G_53A_54C_55F_67L_, Q9UKT9], for which the “log2 fold change of degron read counts” value runs as follows: under setting [1], 3; under setting [2], 3.34; under setting [3], 2.16; (compound: thalidomide) 1.3.

In the case of FDCPVCGACFTQKGNLLRHIKL [46F_47D_49P_50V_52G_53A_54C_55F_67L_, Q9UKT9], the “log2 fold change of degron read counts” value is 1.39 under setting [1], -0.358 under setting [2], 1.46 under setting [3] and 1.34 (compound: thalidomide).

Regarding FRCPVCGACFTQKGNLLRHIKL [46F_47R_49P_50V_52G_53A_54C_55F_67L_, Q9UKT9], the “log2 fold change of degron read counts” value under setting [1] is -0.619, the “log2 fold change of degron read counts” value under setting [2] is 0.101, the “log2 fold change of degron read counts” value under setting [3] worked out at 1.52 and the “log2 fold change of degron read counts” value (compound: thalidomide) worked out at 0.981.

As to FWCDVCGACFTQKGNLLRHIKL [46F_47W_49D_50V_52G_53A_54C_55F_67L_, Q9UKT9], the “log2 fold change of degron read counts” value by setting is: under setting [1], 2.78; under setting [2], 3.47; under setting [3], 1.12; (compound: thalidomide) -0.931.

For FHCDVCGACFTQKGNLLRHIKL [46F_47H_49D_50V_52G_53A_54C_55F_67L_, Q9UKT9], the “log2 fold change of degron read counts” value reads like this: under setting [1], 0.383; under setting [2], 0.3; under setting [3], -1.01; (compound: thalidomide) -2.43.

With FVCDVCGACFTQKGNLLRHIKL [46F_47V_49D_50V_52G_53A_54C_55F_67L_, Q9UKT9], the “log2 fold change of degron read counts” value by setting is: under setting [1], -1.45; under setting [2], -0.0454; under setting [3], 0.676; (compound: thalidomide) 0.186.

For FFCDQCGAEFTQKGNLLRHIKL [46F_47F_49D_50Q_52G_53A_54E_55F_67L_, Q9UKT9], the “log2 fold change of degron read counts” value is -0.653 under setting [1], -1.5 under setting [2], -2.48 under setting [3] and -2.75 (compound: thalidomide).

As for FACPVCGAFFTQKGNLLRHIKL [46F_47A_49P_50V_52G_53A_54F_55F_67L_, Q9UKT9], the “log2 fold change of degron read counts” value is, setting by setting: under setting [1], 1.92; under setting [2], -0.0365; under setting [3], 0.632; (compound: thalidomide) -0.719.

Take FECPICGHEFTQKGNLLRHIKL [46F_47E_49P_50I_52G_53H_54E_55F_67L_, Q9UKT9]: the “log2 fold change of degron read counts” value reads like this: under setting [1], -3.46; under setting [2], -3.29; under setting [3], -1.58; (compound: thalidomide) -1.82.

Turning to FLCEICGRRFTQKGNLLRHIKL [46F_47L_49E_50I_52G_53R_54R_55F_67L_, Q9UKT9], the “log2 fold change of degron read counts” value by setting is: under setting [1], -1.65; under setting [2], -2.28; under setting [3], -1.89; (compound: thalidomide) -0.0712.

FLCNVCGASFTQKGNLLRHIKL [46F_47L_49N_50V_52G_53A_54S_55F_67L_, Q9UKT9]: the “log2 fold change of degron read counts” value under setting [1] was -1.47, the “log2 fold change of degron read counts” value under setting [2] is -1.87, the “log2 fold change of degron read counts” value under setting [3] is -0.611 and the “log2 fold change of degron read counts” value (compound: thalidomide) was -0.827.

As to FFCPICGHEFTQKGNLLRHIKL [46F_47F_49P_50I_52G_53H_54E_55F_67L_, Q9UKT9], the “log2 fold change of degron read counts” value is -1.46 under setting [1], -1.37 under setting [2], -1.31 under setting [3] and -1.41 (compound: thalidomide).

Regarding FMCNVCGAMFTQKGNLLRHIKL [46F_47M_49N_50V_52G_53A_54M_55F_67L_, Q9UKT9], the “log2 fold change of degron read counts” value is -2.09 under setting [1], -2.13 under setting [2], 0.122 under setting [3] and -1.26 (compound: thalidomide).

As to FTCNVCGALFTQKGNLLRHIKL [46F_47T_49N_50V_52G_53A_54L_55F_67L_, Q9UKT9], the “log2 fold change of degron read counts” value reads like this: under setting [1], -2.25; under setting [2], -1.98; under setting [3], -0.325; (compound: thalidomide) -1.1.

For the sequence FKCDICGAGFTQKGNLLRHIKL [46F_47K_49D_50I_52G_53A_54G_55F_67L_, Q9UKT9], the “log2 fold change of degron read counts” value under setting [1] was determined as 0.734, the “log2 fold change of degron read counts” value under setting [2] was -1.83, the “log2 fold change of degron read counts” value under setting [3] was -2.3 and the “log2 fold change of degron read counts” value (compound: thalidomide) was -1.43.

The values above are taken from the supplement of paper PMC12645437, “Orthogonal IMiD-Degron Pairs Induce Selective Protein Degradation in Cells” (ACS Chemical Biology, 2025).
